# Screening data: PubChem BioAssay, National Center for Advancing Translational Sciences (NCATS)
# ATXN2 expr inh – ATXN2 expression inhibition; HEK-293 ATXN2-luciferase reporter, luminescence, 24 h; Potency, µM (top dose mostly 57 µM), without a hit: at the highest dose activity change, negative = inhibition, actives largely listed as inhibitors; 360,000 tested, 0.72% active; note: potency is the fitted concentration of half-maximal effect; % is set by controls: 0 for no effect and ±100 for the full control effect; nearly all actives have a fitted effect of over 55% in size
#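 ATXN2-luciferase reporter cells (luciferase flanked by upstream and downstream ATXN2 gene portions) were treated 24 h at 37 °C with compounds at up to 57 uM. SteadyGlo luminescence gave expression; GF-AFC fluorescence gave viability.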
# DRD3 agonist – activates the human D3 dopamine receptor; max activation, %; D3R DiscoveRx beta-arrestin cells, luminescence, 90 min; 410,000 tested, 0.58% active; AID 652048; in the data active = max activation above about 30%; note: 0% is about no effect
# Target sequence (P35462 whole entry, looked up): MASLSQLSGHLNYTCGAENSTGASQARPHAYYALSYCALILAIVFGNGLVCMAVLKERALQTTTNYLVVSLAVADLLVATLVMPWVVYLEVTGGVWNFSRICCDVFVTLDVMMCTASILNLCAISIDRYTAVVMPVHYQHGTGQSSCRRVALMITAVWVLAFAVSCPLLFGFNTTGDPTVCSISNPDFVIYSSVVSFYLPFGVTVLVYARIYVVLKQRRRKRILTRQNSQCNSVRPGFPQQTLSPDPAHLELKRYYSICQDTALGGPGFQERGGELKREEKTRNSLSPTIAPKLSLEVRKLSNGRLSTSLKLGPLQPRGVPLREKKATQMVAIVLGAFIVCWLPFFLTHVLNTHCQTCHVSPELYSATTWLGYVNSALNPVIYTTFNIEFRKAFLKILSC
#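 Agonist-mode cell screen: cells plated at 1500/well and incubated overnight at 37 °C, then exposed to library compounds for 90 min at 37 °C. Detection reagent was added for 30–60 min at room temperature, and luminescence was read.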
# ATXN viability – reduces viability in counter-screen for ATXN expression inhibitors; S2 cells (HEK-293 line with an ATXN2-luciferase reporter) viability, CellTiter-Fluor protease fluorescence, 24 h; Potency, µM (highest dose often 56.7 µM), usual class: cytotoxic; 400,000 tested, 0.49% active; AID 651635; note: potency is the fitted concentration of half-maximal effect; nearly all actives have a fitted effect of over 40% in size
# HepG2 viability – HepG2 cytotoxicity, counter-screen for TGF-b inhibitors | Potency, µM (top dose mostly 46.1 µM), for the others: at the highest dose activity change, negative = cytotoxicity, actives largely listed as cytotoxic | AID 588856 | 410,000 tested, 0.76% active | HepG2 CAGA-GFP viability, ATP luminescence, 18 h; note: potency is the fitted concentration of half-maximal effect
#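 HepG2 CAGA-GFP cells (1000/well, DMEM with 1% FBS) received compound, then TGF-beta at 500 pg/mL final, and were incubated 18 hours at 37 degrees C. Viability was read by CellTiter-Glo luminescence. Media-only wells were set as complete cell-killing and DMSO as no toxicity.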
# TGFb inhibitor – TGF-b pathway inhibition; HepG2 CAGA-GFP TGF-b/SMAD3 reporter, GFP fluorescence, 18 h; TGF-beta stimulated, 500 pg/mL final; Potency, µM (titrated, usually from 46.1 µM), inactives show at the top dose activity, negative = inhibition, actives largely listed as inhibitors; 410,000 tested, 1.2% active; note: potency is the fitted concentration of half-maximal effect; % is set by controls: 0 for no effect and ±100 for the full control effect; nearly all actives have a fitted effect of over 65% in size
#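 Smad-responsive CAGA-GFP expression was quantified in HEPG2 cells exposed to compounds and 500 pg/mL final TGF-beta for 18 h at 37 degrees C; unstimulated wells defined full inhibition.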
# D3 antag – antagonists of human D3 dopamine receptor; P35462; D3R cells, DiscoveRx beta-arrestin luminescence, antagonist mode; hits give low values; max response, negative = inhibition, %; 360,000 tested, 2.5% active; in the data active = max response below about -50%; inconclusive = no clear call, values can overlap the other calls; note: % is set by controls: 0 for no effect and ±100 for the full control effect
#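 Cells plated overnight at 1500 cells/well, then exposed to library compounds with dopamine controls for 90 minutes at 37 degrees C. DiscoveRx reagent added for 30–60 minutes at room temperature; luminescence read, quantitative HTS format.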
# The depositor's hits bear a star; i = inactive; u = inconclusive; x = no result given; ! = a repeat was not active. An excerpt weighted towards active compounds, which were near 4.8% of everything screened. Unless noted, calls come from the whole dose curve; as a rule, active = well fitted curve in the direction sought with a large enough effect; inconclusive = small, poorly fitted or top-dose-only effect, or another doubt; inactive = no such curve, though single readings can be large; an effect the other way counts as inactive or inconclusive.
SMILES,ATXN2 expr inh,DRD3 agonist,ATXN viability,HepG2 viability,TGFb inhibitor,D3 antag
CC(=O)OCC(=O)[C@@]1(O)[C@H](C)C[C@H]2[C@@H]3C[C@H](F)C4=CC(=O)C=C[C@]4(C)[C@H]3[C@@H](O)C[C@@]21C,x,2,u,x,x,x
N#CCC1c2ccccc2CCN1C(=O)Nc1cccc(C(F)(F)F)c1 (stereo unspecified),-7%,-33,i,-28%,3%,-15
O=C(Nc1ccc(S(=O)(=O)NC2=NCCCCC2)cc1)c1cccs1,x,-1,i,-14%,0%,9
O=[N+]([O-])c1ccc(O)c2ncccc12,10µM*,-30,13µM*!,-31%,5.6µM*,-68*
COc1ccc(-n2nc3c(N4CCC(C(=O)NCc5cccc(F)c5)CC4)nnc(C)c3c2C)cc1,u,-14,u,16µM*,10µM*,x
Cc1cnc(-n2ncc(C(=O)N(C)C3CCOC3)c2-c2cccs2)nc1-c1ccc(F)cc1 (stereo unspecified),x,x,i,x,x,x
COCCCNC(=S)NC1CC2CCCC(C1)N2Cc1ccco1 (stereo unspecified),2%,-14,i,-11%,6%,-150*
CC(C)c1ccc2c(c1)C1(NN=C(c3ccccc3)S1)C(=O)N2 (stereo unspecified),-14%,-10,u,-91%,u,10
Cc1nc(NC(=O)c2ccco2)sc1-c1csc(Nc2ccc(Cl)cc2)n1,0%,52*,u,-27%,-12%,57
O=C1CCN(Cc2cccnc2)CCN1[C@H](CO)Cc1ccccc1,-2%,-31,i,-43%,-23%,-67*
CC(CCc1ccc(O)cc1)NCc1ccc(Br)cc1 (stereo unspecified),-9%,80*,i,-24%,u,18
Cc1c(C(=O)Oc2cccc3cccnc23)oc2ccccc12,-12%,-12,i,11µM*,u,u
O=C(Cn1ncc(Cl)c(Cl)c1=O)c1ccc(Cl)cc1,u,-7,u,18µM*,u,-55*
Cc1cccc(NC(=S)NNc2ncc(C(F)(F)F)cc2Cl)c1,u,-15,i,-37%,u,-64*
CCN(CC)c1ccc(/C=C/C2=C3C=CC=CC3NC=C2)cc1 (stereo unspecified),x,x,x,-26%,82%,x
Cc1nc(N2CCCC2)ncc1C(=O)N1CCN(c2ccccc2F)CC1,4%,1,i,3%,2%,x
Cc1cccc([C@@H]2[C@@H]3C(=O)N(Cc4ccccc4)C(=O)[C@@H]3[C@]3(Cc4ccccc4)C(=O)N(c4cccc(Cl)c4)C(=O)N23)c1,3%,6,i,-6%,u,-20
O=C(NN1C(=O)c2cc(Br)ccc2NC1c1ccccc1Cl)c1ccncc1 (stereo unspecified),28%,4,i,12%,-19%,-1
COc1cccc(OC)c1OCCCN1CCOCC1,-16%,-6,i,-16%,2%,-24
COc1ccc(OC)c(-n2nnnc2SCC(=O)Nc2ccc3c(c2)OCCO3)c1,-31%,0,i,-21%,3%,-17
COc1cc(-c2cnc3c(NC=O)cc(-c4ccc(N5CCN(C)CC5)cc4)cn23)cc(OC)c1OC,-30%,5,u,-63%,-25%,-2
O=C(NCc1ccc2c(c1)OCO2)c1ccc(Br)cc1,x,47*,i,-31%,5%,-15
COc1ccccc1/C=C/CN1CCC(Oc2ccc(C(=O)N3CCCC3)cc2)CC1,-12%,-13,u,-30%,5%,-68*
C/C(N)=C(/C#N)C(=O)CSc1nc2ccccc2c(=O)n1Cc1ccc(C)cc1,-36%,-1,u,-44%,-17%,-23
O=C(NCC1(N2CCOCC2)CCCCCC1)c1cnn(-c2nccc(-c3ccco3)n2)c1C1CC1,x,x,i,x,x,x
SMILES,ATXN2 expr inh,DRD3 agonist,ATXN viability,HepG2 viability,TGFb inhibitor,D3 antag
CCCCS(=O)(=O)CC(O)CSc1nc(-c2ccc(C)cc2)cc(-c2ccccc2)c1C#N (stereo unspecified),-3%,-11,i,-5%,u,x
Cc1ccnc(NC(c2ccsc2)c2ccc3ccc(C)nc3c2O)c1 (stereo unspecified),14%,-44,i,-31%,u,-98*
CC(C)CN1C(=O)NC(NC(=O)c2ccco2)(C(F)(F)F)C1=O (stereo unspecified),5%,1,i,0%,-3%,2
COc1ccc(Nc2nc(-c3cccs3)cs2)c(OC)c1,x,-5,x,-26%,0%,-51*
Cc1cc(N2CCN(C(=O)c3ccco3)CC2)n2nc(-c3cccc(Cl)c3)cc2n1,20µM*,8,x,-22%,u,30
CCOC(=O)c1sc(C)c2c1NC1(CCCCC1)NC2=O,16%,47*,i,-20%,-14%,4
COCc1c(C(=O)NC2CCCCC2)cnn1-c1nccc(-c2cc(C)sc2C)n1,x,x,i,x,x,x
CC(CCc1ccc(O)cc1)NCCC(c1ccccc1)c1ccccc1 (stereo unspecified),u,2,u,-88%,u,u
CCOC(=O)c1ccc(O)c(O)c1,6%,x,i,x,x,x
CCS(=O)(=O)c1ncc(Cl)c(C(=O)Nc2c(C(=O)Nc3cccc(C)c3)oc3ccccc23)n1,8%,6,u,-20%,0.89µM*,x
CCOC(=O)c1ccc(OCC2c3cc(OC)c(OC)cc3CCN2C(=O)Cc2ccc(OC)c(OC)c2)cc1 (stereo unspecified),-3%,1,i,-12%,4%,x
Cn1c(COc2ccc(Br)cc2)nnc1SC1CCc2ccccc2C1=O (stereo unspecified),-20%,-3,i,-33%,u,-57*
CCOC(=O)c1c(S(=O)(=O)NCCc2cccs2)c(C)n(C)c1C,-3%,-3,i,2%,-30%,-21
CC(C)(C)c1ccc(OCC(O)CN(CCO)CC(O)Cn2ccc3ccccc32)cc1 (stereo unspecified),-18%,-6,i,-74%,11µM*,6
CCCS(=O)(=O)c1ncc(Cl)c(C(=O)N(Cc2ccccc2)Cc2ccco2)n1,x,-26,x,4µM*,8.9µM*,x
O=c1cnnc(N/N=C/c2ccccn2)[nH]1,1.8µM*,-13,u,-24%,-30%,1
FC(F)(F)c1ccccc1Cc1c(C2CCCCC2)nc2ccc(Cl)cn12,u,-16,18µM*,-31%,u,-21
Cc1ccc(-c2csc(-c3cc4c([nH]c3=O)CC(c3ccccc3)CC4=O)n2)cc1 (stereo unspecified),-2%,-14,i,-18%,31%,x
O=[N+]([O-])c1cccc(/C=N/n2c(-c3cccnc3)n[nH]c2=S)c1,-4%,-6,i,-10%,-3%,-29
O=c1cc(-c2ccccc2)cc(-c2ccccc2)n1O,14µM*,23,16µM*,-8%,u,29
